Experimental data published in the supplement of paper PMC11417369.
± gives the standard deviation of the averaged measurements. The full ranking holds about 25,000 sequences; the median of “ln(normalized median fluorescence intensity)” is about 7.9, and the highest 2% start at about 11. The sample as a whole holds a higher share of the highest values than the screen did.

system: PfAP2-I AP2 domain 3 (GST-tagged); assay: gcPBM binding intensity (ln(normalized median fluorescence intensity)); higher = stronger DNA binding
In short: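 In this array assay, P. falciparum DNA-binding domains with a GST tag, expressed in E. coli, were applied for 1 h to primer-extended double-stranded 36-bp intergenic genomic probes and negative controls on an Agilent 4 × 180k array. Bound protein was visualised with Alexa488 anti-GST antibody at 488 nm. Binding intensity is the highest Masliner-normalised natural-log median intensity across replicate spots of either probe orientation.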

Row | Sequence | gcPBM binding intensity (ln)
1 | TTATATTATTCGTGTGTGCACGATATTTCATAATTG [GTGCAC_site9767] | 10.1 ± 0.2
2 | AAAATAAACTATAGTACACACTTATTATTATGAAAT [CACACA_site5488] | 7.92 ± 0.3
3 | CGATTTTTTAAGTTTGTGCACTTAAAAACTATAACA | 10.9 ± 0.54
4 | ATTTTATTTTCATATGAACACACATATATATATTAT [CACACA_site8741] | 8.35 ± 0.45
5 | ATATATATATATATATGTACTAATTAATATTTCGAG [XGTACX_site580] | 9.45 ± 0.49
6 | ATATCGTGTGCATTAACACACATTTATTTGAATAAA [CACACA_site7162] | 10.9 ± 0.5
7 | ATATATATATATAAAGTGCAAAAATGAAAGTAAGAC [GTGCAC_site9850] | 10.4 ± 0.21
8 | ATTATTATAGATATAACACACATAATTACATACTTA [CACACA_site6837] | 7.97 ± 0.14
9 | AAATAAAAAGGGTGCACACAAAAATATATATATATA [CACACA_site1728] | 11 ± 0.84
10 | TAATTAAAATTAAGAAGTACATTTTACTTTTAATGC [XGTACX_site5120] | 7.61 ± 0.63
11 | ATAAGATAGGCATATACACACATTTATTTACAGATA [CACACA_site5754] | 7.71 ± 0.67
12 | AATTATTGTGAAGGGAAAACAAAAAAGTTTATAATT [CACACA_negctrl_site1337] | 8.01 ± 0.72
13 | TAATAAAAAAAGTGCACACACATAATATTTATATAT [CACACA_site7548] | 9.7 ± 0.18
14 | TTTTCCATAAGAATTACACACAGAAAGGATAAGTAT [CACACA_site105] | 8.04 ± 0.73
15 | TATTACAAATATGGCACACATATATATATATATATT [CACACA_site3268] | 8.69 ± 0.2
16 | TTTTTTCTTTTCAAGGTGCTTTATAAGAAAAAGGGA [GTGCAC_site9858] | 11.1 ± 0.89
17 | TTTATTTATCTTTACGCACACACTTGCATGTACAAA [CACACA_site1118] | 9.455 ± 0.021
18 | TGTCATGATACATACACACACATACACATACACATA [CACACA_site2135] | 8.05 ± 0.42
19 | TCTCCACCTCTCTTGGTGCGTTATACCCTCGAGGCT | 11.3 ± 0.54
20 | ATAAAATAAAGGAAAAATATTAAGTTTTAAGAAAAT [CACACA_negctrl_site1066] | 7.6 ± 0.76
21 | TATAGGTATATATAAGTGCAATATATATGTATATAC [GTGCAC_site9427] | 10.9 ± 0.41
22 | TAATATATATAACAAGTGCAAAAAAATATAGATATT [GTGCAC_site9625] | 9.38 ± 0.33
23 | ATGTATATATATATATGTACTAATTAGTAATTTACG [XGTACX_site6276] | 7.87 ± 0.32
24 | ATACGTGGGCAAAAAGTGCATATAATCAAAAAAAAA [GTGCAC_site9961] | 10.4 ± 0.11
25 | AAAAGAAAATATATGTGTACTAAAATATATATATAT [XGTACX_site3817] | 9.455 ± 0.021

Row | Sequence | gcPBM binding intensity (ln)
26 | TTTTCTTTTTGTTCGTGTACACACATGAAATTTATA [XGTACX_site3301] | 8.78 ± 0.68
27 | CAAGTATTAATTATGTGTACATATATATATATATAT [XGTACX_site5311] | 9.36 ± 0.23
28 | CTATTTTAATATTTTACACACCATGTAAAATATATA [CACACA_site5732] | 7.97 ± 0.28
29 | TTTTTTTTCTTTTTTTGTACATAATAATATATAAAT [XGTACX_site6778] | 7.68 ± 0.35
30 | ATATATATCTTTTGTGTGCACATATATATAATATAT | 9.79 ± 0.22
31 | ATAACAAAATGAAGAGTGCATTACCAAGTGGGTAAA [GTGCAC_site9450] | 10.93 ± 0.014
32 | TTAATTATTATATAAGTGCAATAATAAAAAGTTGTA [GTGCAC_site9552] | 10.7 ± 0.76
33 | TTGAAAAATGAGCACACACACAAATACATACATATT [CACACA_site3231] | 7.97 ± 0.36
34 | GGGATATTTTAAAGGGTGCATATTATTAAAATAATG | 10.7 ± 0.51
35 | TATATATATATATATTGTACACATTGTGTTTAAATA [XGTACX_site5104] | 9.43 ± 0.44
36 | AATGACATTCTTACACGTACAAAATAAAAAATAAAA [XGTACX_site6932] | 7.89 ± 0.59
37 | ATATTCCTACATACAACACACGACGTTCTCATAAGA [CACACA_site231] | 8.06 ± 0.66
38 | TTTTAAATACTTTATTGTACATTATATATATATATA [XGTACX_site7021] | 8.88 ± 0.042
39 | AGATAAGATATATACACACACATAAATACGTACAAA [CACACA_site6639] | 8.35 ± 0.16
40 | AAAGAATTATATAAGGTGCACGAATGTTTCTTTAAT | 10.96 ± 0.035
41 | GTTGAAAAAAAAAATGCACACGCATACATATAATAT [CACACA_site8117] | 8.71 ± 0.29
42 | TTACATACAATTGGTGTGCACATATATATATATATA | 10.29 ± 0.049
43 | TAGGTCCTCATTTTATGTACATAAAGAAATATGATT [XGTACX_site4138] | 7.86 ± 0.36
44 | ATATATATTTCTTAAAGTACATAATAATAAAAATAT [XGTACX_site8981] | 7.79 ± 0.44
45 | ACAAGTTTTTTTTTATCACACACAAAAAAAAAAATA [CACACA_site8377] | 7.9 ± 0.44
46 | AAATATATGTTATATGTGCACTTTTTTTTTTTTTTT [GTGCAC_site9667] | 10.21 ± 0.035
47 | ACATATATATATATATATATATATATATTACATTTA [CACACA_negctrl_site627] | 8.54 ± 0.28
48 | TAATATATAACGTGCACACACACATCTACGTATGAA [CACACA_site5080] | 10.82 ± 0.099
49 | TCTTTCCTTATTAAAACACACAAATACATTATTTAA [CACACA_site2147] | 7.84 ± 0.46
